Assay results: PubChem BioAssay (NCI)
Several values for one entry are separate records, joined by “and”; a condition that tells them apart may be missing. Equal entries are not always repeated. Compounds without any hit were thinned out: in the full panel of roughly 79,000, 15% have a hit. Unmarked numbers belong to inactive results. Activity calls are given as the source filed them. No stated cut-off is given here; in the data, active means growth inhibition above about 70%; inactive means the rest. Where a SMILES comes first, the peptide text is derived from it.

Tests used:
[1] = NCI Yeast Anticancer Drug Screen. Data for the rad50 strain (AID 155);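 further: 0% = growth of vehicle-only cultures of the same strain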; settings: S. cerevisiae rad50 strain growth inhibition, hits give high values; at 50.0 µM unless noted
Outline: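 Cells are treated with compound, grown, and their growth is then scored against vehicle-only cultures of the same repair-deficient yeast strain.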

[2] = NCI Yeast Anticancer Drug Screen. Data for the mec2-1 strain (AID 157); settings: S. cerevisiae mec2-1 strain, hits give high values; at 50.0 µM unless noted
Outline: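 Vehicle-treated cultures served as reference for growth inhibition of compound-exposed mec2-1 yeast.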

[3] = NCI Yeast Anticancer Drug Screen. Data for the sgs1 mgt1 strain (AID 161);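 further: 0% = growth of cultures given vehicle only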; settings: S. cerevisiae sgs1 mgt1 strain, hits give high values; at 50.0 µM unless noted
Outline: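 Genetically altered yeast, compound exposure, growth inhibition relative to vehicle.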

[4] = NCI Yeast Anticancer Drug Screen. Data for the cln2 rad14 strain (AID 165);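 further: 0% = growth equal to vehicle treated cultures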; settings: S. cerevisiae cln2 rad14 strain, hits give high values; at 50.0 µM unless noted
Outline: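 Each compound was tested on cln2 rad14 yeast. Inhibition of growth was calculated against vehicle-exposed controls.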

[5] = NCI Yeast Anticancer Drug Screen. Data for the bub3 strain (AID 167); settings: S. cerevisiae bub3 mutant strain, hits give high values; at 50.0 µM unless noted
Outline: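 Part of a panel of yeast mutants defective in DNA damage repair or cell cycle regulation. Each strain is grown with compound, and inhibition is calculated relative to solvent-treated cultures.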

[6] = NCI Yeast Anticancer Drug Screen. Data for the mlh1 rad18 strain (AID 175); settings: S. cerevisiae mlh1 rad18 strain growth inhibition, hits give high values; at 50.0 µM unless noted
Outline: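 Vehicle-treated cultures served as the reference for growth inhibition in a yeast strain carrying DNA damage repair alterations exposed to each compound.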

Structure (SMILES)	growth inhibition [1]	growth inhibition [2]	growth inhibition [3]	growth inhibition [4]	growth inhibition [5]	growth inhibition [6]
CCOC(=O)Cc1nc(/C(C#N)=C/c2ccco2)[nH]c(=O)c1C#N	2.4%	7.8%	30.9%	34.2%	8.15%	39.6%
NC(=O)C1OCOC2C(CO)OCOC12 (stereo unspecified)	-1.9%	-14.4%	-3%	-52.1%	-7.4%	-6.15%
CCNC(=O)CCCC(=O)OC	9.75%	4.55%	18.9%	14.6%	7.35%	2.2%
Cn1c2c(c(=O)c3ccccc31)CC(O)C(C)(C)O2 (stereo unspecified)	-23.6%	-35.7%	-6.4%	6%	3.35%	-2.65%
Cn1c2ccc3cc2c(=S)c2cc(ccc21)OCCOCCOCCOCCOCCO3	32.1%	-16%	0.65%	-17%	-13.3%	9.85%
Cc1ccc(OC/C=C/CSc2ccc(Br)cc2)cc1	4.95%	4.75%	2.4%	-2.4%	-19.9%	-24.9%
CC(=O)NC1C(OCc2ccccc2)OC(CO)C(O)C1OCC(=O)NC(C)C(=O)NC(CCC(=O)NCCCCCNc1c2ccccc2nc2cccc([N+](=O)[O-])c12)C(N)=O (stereo unspecified)	78.8% (active)	87.3% (active)	79% (active)	78.8% (active)	53.5%	89% (active)
C#CCN(Cc1ccc2nc(-c3ccccc3)c(Cl)nc2c1)c1cc(OC)c(OC)c(OC)c1	14.8%	-12.6%	-16.9%	-23.4%	-26.1%	4.75%
CSc1nnc(CCC(=O)Nc2cc(Cl)ccc2Cl)o1	40.7%	44.8%	28.9%	15.7%	54.5%	9.05%
CN(C)CCl	-1.4%	-28.2%	-12.4%	-4.1%	-15.5%	-13.1%
NC(=O)Nc1ccccc1-c1ccccc1	-0.6%	-11.2%	13.8%	-26.4%	-10.8%	7.45%
O=C1C=CC=C/C1=C1/SC(c2ccccc2)=C(O)N1c1ccccc1	-40.2%	-8.2%	-12.5%	-17.3%	-19.9%	-18.5%
COc1ccc(C2c3cc4c(cc3C(O)C3CCC(=O)N23)OCO4)cc1 (stereo unspecified)	-31.6%	3.3%	-17.2%	-1.25%	-7.4%	-15.1%
NNC(=O)c1nc2ccccc2s1	18.1%	4.75%	-8.3%	5.95%	8.95%	20.6%
NC(=O)c1ccc[n+]([O-])c1	15.1%	-0.5%	6.35%	6.6%	2.65%	-1.75%
O=C(Nc1cccc(I)c1)OCCCl	79.8% (active)	7.5%	87.2% (active)	0.4%	-7.55%	57.2%
CN(/N=C/c1cccs1)c1ccc(Cl)cc1[N+](=O)[O-]	-29.4%	-8.95%	-13.8%	0.95%	-7.45%	-1%
NC(=S)c1ccc2ccccc2c1	9.95%	13.9%	15.1%	6.15%	15.2%	9.2%
Cc1ccc(NC(=O)C(=O)CC(=O)c2sc(Nc3c(C)cccc3C)nc2C)cc1C	13.4%	-9.95%	1.85%	-27.7%	-23.4%	-2%
CCOC(=O)c1ccc(NC2Oc3cc4c(cc3C(c3cc(OC)c(OC)c(OC)c3)C2C)OCO4)cc1 (stereo unspecified)	-1.6%	-15.5%	-2.65%	11.4%	-9.8%	-9.55%
O=c1c2ccccc2oc2c(Cl)cc(Cl)cc12	-0.95%	-0.05%	9.35%	-10.3%	-6.5%	0.8%

Structure (SMILES)	growth inhibition [1]	growth inhibition [2]	growth inhibition [3]	growth inhibition [4]	growth inhibition [5]	growth inhibition [6]
O=C(Nc1ccc(Cl)cc1)Nc1nnc(-c2cccc(Cl)c2)o1	5.8%	5.75%	26.9%	-51.9%	0.2%	15%
N#Cc1c(O)c(N=Nc2ccc(Cl)cc2)c(=O)n2c1[nH]c1ccccc12	11.6%	14.2%	21.2%	28.9%	10.5%	18.7%
O=C(O)c1cccc(S(=O)(=O)c2ccc([N+](=O)[O-])cc2)c1	-0.25%	0.55%	4.9%	-6.15%	-5.7%	14.2%
N/N=C1\CC2C3CC4(OCCO4)C4C3CC2C14 (stereo unspecified)	1.6%	-4.7%	1.75%	6.55%	-7.6%	0.15%
COc1ccc(C(=O)NNC(=O)c2cccc3ccccc23)cc1	21.8%	-9.75%	9.7%	5.8%	16.6%	-3.6%
CC1CCC(C(=O)O)(C(Br)C(=O)O)CC1 (stereo unspecified)	-14.5%	-12.7%	-12.8%	-27.9%	-20.8%	-3.3%
NC(Cc1ccccc1)C(=O)NC(Cc1ccccc1)C(=O)O (stereo not drawn) (H-Phe-Phe-OH; configuration not given here)	19.6% and 11.1%	-0.8% and -19.4%	12.6% and -2.9%	-16.1% and -19.3%	6.2% and 4.05%	1.6% and 7.7%
CC(=O)Oc1ccccc1C(=O)N(N)CCSc1ccc(Cl)cc1	-0.45%	1.15%	11.2%	-32.2%	-12.5%	-1%
CS(=O)(=O)OCCN(CCOS(C)(=O)=O)c1cc(C(N)=O)c([N+](=O)[O-])cc1[N+](=O)[O-]	-5.05%	9.55%	-11.7%	-12.9%	-0.35%	16.9%
COC(=O)C1(C(C)C(=O)c2ccccc2)NC(=S)NC(=O)C1C#N (stereo unspecified)	-6.1%	-16.7%	-35.2%	-11.8%	-14.4%	-25.8%
COc1ccc(C(c2cc3c(cc2O)OCO3)N2CCN(C(c3ccc(OC)c(OC)c3)c3cc4c(cc3O)OCO4)CC2)cc1OC (stereo unspecified)	-3%	1.05%	1.6%	17.4%	2.2%	-17.1%
CN(N=O)C(=O)NCCn1cnc2c(=O)[nH]cnc21	-6.55%	14.4%	-5.35%	-56.8%	1.2%	-11.8%
c1ccc(CCCNc2nnnc3ccccc23)cc1	-9.3%	-36.1%	-10.8%	-19.2%	-57.2%	-4.4%
Cc1cccc[n+]1C	3.45%	4.35%	0.05%	-19.2%	22.9%	4.05%
CCCCCCCCCCCCOC(=O)NC1c2ccccc2Oc2ccccc21	30.4%	17.6%	26.6%	32.5%	19.6%	43.4%
CN(Cc1cc(Br)cc(Br)c1O)Cc1c(O)ccc2ccccc12	98.8% (active)	98.8% (active)	98.8% (active)	97.3% (active)	98.2% (active)	98.8% (active)
O=C(O)CCCCCCC(=O)O	2.1%	-4.85%	2.85%	2.95%	0.9%	-2.3%
CCCCOP(=O)(Nc1ccc([N+](=O)[O-])cc1)OCCCC	94.1% (active)	86.3% (active)	91.1% (active)	74% (active)	77.2% (active)	87.5% (active)
O=C1c2cccc3cc([N+](=O)[O-])cc(c23)C(=O)N1C(CO)(CO)CO	29.9%	12.6%	30.1%	27.5%	16%	-4.45%
CC(=O)Nc1nnn(C)n1	-4.65%	-5.55%	0.8%	-39.5%	9.1%	-3.45%
